Screening data (PubChem BioAssay)
Rows were chosen to be rich in hits. Some 10% of all compounds tested hit in one or more screens of this group.
NPR1 antag: blocks ANP-stimulated signaling of human Npr1 receptor; P16066; HEK293 hNpr1 GloSensor cGMP, ANP-stimulated luminescence; Potency, µM (titrated, usually from 46.3 µM), inactives show top-dose activity change, negative = inhibition, actives largely listed as inhibitors; hit rate 1.6% among 76,000; AID 1347048; calls by dose curve; also: % is scaled to controls: 0 for no effect and ±100 for the full control effect; nearly all actives have a fitted effect of over 60% in size
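Compound pre-incubated 30 min at room temperature on GloSensor-loaded HEK293 cells stably carrying hNpr1 and the pGS-40F cGMP biosensor. Stimulation uses hNppA at 0.1 nM final; luminescence is taken at baseline and 20 min post-agonist.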
FLuc inh-1: inhibitors of firefly (Photinus pyralis) luciferase. P08659. purified P. pyralis luciferase, luminescence, biochemical. Potency, µM (titrated, usually from 115 µM), most hits filed as inhibitors. hit rate 2.5% among 76,000; also: % is scaled to controls: 0 for no effect and ±100 for the full control effect; nearly all actives have a fitted effect of over 65% in size
Target sequence (P08659 whole entry, looked up): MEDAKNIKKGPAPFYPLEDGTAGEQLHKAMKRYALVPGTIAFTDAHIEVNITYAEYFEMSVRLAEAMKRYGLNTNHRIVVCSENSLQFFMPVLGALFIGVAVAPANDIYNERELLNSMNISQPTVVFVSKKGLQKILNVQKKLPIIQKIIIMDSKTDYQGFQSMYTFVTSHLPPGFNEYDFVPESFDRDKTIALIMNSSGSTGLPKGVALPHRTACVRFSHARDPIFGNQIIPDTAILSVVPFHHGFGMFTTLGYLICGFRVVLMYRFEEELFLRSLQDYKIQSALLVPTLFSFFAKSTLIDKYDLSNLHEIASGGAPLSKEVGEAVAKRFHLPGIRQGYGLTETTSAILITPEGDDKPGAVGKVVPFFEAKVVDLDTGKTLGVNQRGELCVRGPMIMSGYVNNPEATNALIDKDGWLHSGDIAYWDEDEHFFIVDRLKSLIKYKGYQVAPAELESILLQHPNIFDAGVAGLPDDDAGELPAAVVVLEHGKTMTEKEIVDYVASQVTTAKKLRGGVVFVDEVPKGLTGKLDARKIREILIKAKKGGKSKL
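Purified 10nM P. pyralis luciferase with 10uM D-luciferin and 10uM ATP in 50mM Tris acetate pH 7.5, 10mM Mg acetate, 0.01% Tween-20, 0.05% BSA. qHTS titration; luminescence read by CCD imager.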
HEK293 tox: HEK 293 cell cytotoxicity | HEK 293 viability, ATP luminescence (CellTiter-Glo), 48-72 h | Potency, µM (highest dose often 115 µM), inactives show at the top dose activity change, negative = cytotoxicity, actives largely listed as inhibitors | hit rate 6.6% among 94,000; also: % is scaled to controls: 0 for no effect and ±100 for the full control effect; nearly all actives have a fitted effect of over 60% in size
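Viability of HEK 293 cells, plated at 250 cells/well, was judged by cellular ATP after compound treatment for 48 or 72 hr. Luminescence was imaged 10 min after CellTiter-Glo addition at room temperature.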
3T3 cytotox: kills NIH 3T3 cells | Potency, µM (series often up to 96.7 µM), without a hit: at the highest dose activity change, negative = cytotoxicity, most hits filed as inhibitors | NIH 3T3 viability, CellTiter-Glo ATP luminescence, 48-72 h | hit rate 4.3% among 94,000 | AID 1345082; also: % is scaled to controls: 0 for no effect and ±100 for the full control effect; nearly all actives have a fitted effect of over 55% in size
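Cells were seeded at 400 per well, treated with pin-transferred compound, and kept 48 or 72 hr at 37 °C before CellTiter-Glo addition and luminescence imaging of cellular ATP.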
GPT2 inhibitor: inhibitors of human GPT2 alanine aminotransferase; Potency, µM (top dose mostly 57.7 µM), without a hit: at the top dose activity change, negative = inhibition, actives largely listed as inhibitors; AID 1671188; hit rate 0.25% among 100,000; Q8TD30; Recombinant GPT2, coupled pyruvate oxidase/HRP Amplex Red fluorescence; also: % is scaled to controls: 0 for no effect and ±100 for the full control effect; nearly all actives have a fitted effect of over 60% in size
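GPT2 10ng/uL, a-KG 250uM, L-Ala 2mM, HEPES pH7.5 + 0.0001% Tween; 30 min RT. Then Amplex mix (PO/HRP/ThPP), 30 min RT dark, fluorescence. AOA 50uM used as positive control.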
FLuc SDR -ATP: firefly luciferase binding stabilization, ATP absent | shares compounds with FLuc inh-1 | Purified FLuc-C-HiBiT, Nano-Glo HiBiT luminescence, no ATP | Potency, µM (top dose mostly 32.7 µM), for inactives: at the highest dose activation (signal gain), actives largely listed as activators | hit rate 7.8% among 1,300; also: nearly all actives have a fitted effect of over 55% in size
FLuc SDR ATP: stabilizes firefly luciferase with ATP present; hit rate 8.7% among 1,300; shares compounds with FLuc inh-1; purified FLuc-C-HiBiT + ATP, HiBiT complementation luminescence; Potency, µM (highest dose often 32.7 µM), inactives show at the top dose activation (gain of signal), usual class: activators;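 also: signal reports ligand binding via conformational change of the enzyme rather than luciferase catalysis; % of control where 0% means no effect; nearly all actives have a fitted effect of over 55% in size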
FLuc inh-2: blocks firefly luciferase enzymatic activity. shares compounds with FLuc inh-1. purified FLuc-C-HiBiT enzyme, luciferin luminescence. Potency, µM (doses to about 32.7 µM), inactives show top-dose activity change, negative = inhibition, usual class: inhibitors. hit rate 42% among 1,300. AID 1963320; also: % is scaled to controls: 0 for no effect and ±100 for the full control effect; nearly all actives have a fitted effect of over 70% in size
* hit, by the source's call; i = inactive; ? = inconclusive; · = not tested or not shown; ! = not confirmed by another sample; [ ] = remark or other dose. Unless noted, calls follow the shape of the dose curve; as a rule, active = well fitted curve in the direction sought with a large enough effect; inconclusive = small, poorly fitted or top-dose-only effect, or another doubt; inactive = no such curve, though single readings can be large; an effect the other way counts as inactive or inconclusive. Potency is read from the fitted curve at half-maximal effect.

SMILES	NPR1 antag	FLuc inh-1	HEK293 tox	3T3 cytotox	GPT2 inhibitor	FLuc SDR -ATP	FLuc SDR ATP	FLuc inh-2
CSCC(=O)N[C@H]1CCN2C(=O)N(c3cccc(C(C)=O)c3)C(=O)[C@@H]2C1	6%[70.6 µM]	i	0%[172 µM]	2%[174 µM]	1%[88.5 µM]	·	·	·
O=C(Nc1ccccc1)c1nc2c(o1)CCN(CC1CC1)CC2	-26%[70.6 µM]	2.2µM*	?	-17%[138 µM]	-1%[88.5 µM]	19%[49.3 µM]	20%[49.3 µM]	?
CCOc1ccccc1CN1CCC2(CCN(C(=O)c3ccccc3)CC2)Oc2ccccc21	-8%	i	-15%	-9%	?	·	·	·
CC(C)c1ccc(N2C(=S)N[C@H]3[C@@H](O)[C@H](O)C[C@@H](C(=O)N(C)Cc4ccccc4)[C@H]32)cc1	-25%	3.2µM*	40µM*	35µM*	i	10%	11µM*	11µM*
Nc1nc2c([nH]c(=O)n2C2CC(O)C(CO)O2)c(=O)[nH]1 (stereo unspecified)	·	·	·	·	·	13%	11%	6%
O=C(NCC1CCCN(C(=O)N2CCCC2)C1)c1ccc(-c2ccccc2)cc1 (stereo unspecified)	-2%	7.9µM*	?	?	0%	19%	11%	?
COc1ccc(-c2cc(N3CCCC(NC(=O)c4cc(OC)c(OC)c(OC)c4)C3)n[nH]2)cc1 (stereo unspecified)	-4%	6.3µM*	?	?	?	30%	16%	5.6µM*
Cc1cn2nc(C(=O)Nc3ccc(N(C)C)cc3)cc2c(N2CCCC2)n1	10%	5µM*	?	?	?	13%	13%	?
O=C(O)c1cccc(-c2noc(-c3cc([N+](=O)[O-])cc([N+](=O)[O-])c3)n2)c1	·	·	·	·	·	6%	?	3.1µM*
O=C(Nc1cccc(F)c1)Nc1ccc2n(c1=O)C[C@H]1C[C@@H]2CN(C(=O)c2ccc(F)cc2)C1	-22%	10µM*	40µM*	?	1%	14%	10%	?
O=C(Cc1n[nH]c(=O)c2ccccc12)NC1CCCc2c1[nH]c1c(Cl)cccc21 (stereo unspecified)	-27%	i	-115%	?	2%	·	·	·
COc1ccc(C(=O)N2CCCC2C(=O)N2CCCC(c3nc4ncccc4[nH]3)C2)cc1 (stereo unspecified)	·	·	0%	i	i	·	·	·
CC(C)(C)C1CCC2(CC1)NC(=O)N(CC(=O)Nc1ccc(F)cc1F)C2=O (stereo unspecified)	-7%	i	?	-42%	?	·	·	·
Cc1ccc(C(=O)Nc2cccc(C(=O)O)c2)cc1S(=O)(=O)N1CCCC1	·	·	·	·	·	?	0.078µM*	0.088µM*
COc1cccc(C(=O)Nc2ccccc2-c2nc3ccccc3s2)c1	·	·	·	·	·	8%	8%	1%
CCN1c2cc(C(=O)NC3CCCCCC3)ccc2C(=O)N2CCCCC21 (stereo unspecified)	5%	i	?	-21%	-1%	·	·	·
COCC(=O)Nc1nc2c(s1)C[C@]1(C)CC[C@@H]3[C@H](OC(=O)[C@H]3C)[C@H]1[C@@H]2C	5.6µM*	0.63µM*	?	-21%[138 µM]	-11%[88.5 µM]	6.4µM*	4.5µM*	1.6µM*
Cc1cccc(NC(=O)N2CCc3c(C(=O)N4CCN(C)CC4)cccc32)c1	-25%	7.1µM*	?	-10%	i	22%	2.5µM*	1.8µM*
COc1ccc(C2(C(=O)NCC3CCCCC(=O)N3)CC2)cc1 (stereo unspecified)	·	·	-1%	-7%	1%	·	·	·
